Screens (PubChem)
An excerpt weighted towards active compounds, which were near 2.9% of everything screened.
MEKK3 PB1 HTS: raises or lowers MEK5 binding to the human MEKK3 PB1 domain; Q99759; bead-based flow cytometry, Alexa488-MEK5 binding to MEKK3; actives lie on both sides; 0 = blocked by unlabeled MEK5, 100 = vehicle; binding response (% of control), % at 10 µM; 1.4% of 290,000 active;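 active = binding response more than 3 SD above or below the average of its plate-row segment, actives on both sides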;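 note: Alexa488 bead fluorescence after subtracting the streptavidin-only scavenger bead signal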
dFosB act-1: mouse delta FosB homodimer activation | purified delta FosB, TAMRA-CDK5 oligo fluorescence polarization; percent of positive-control signal above neutral wells | P13346 | activation, % at 25 µM | 0.99% of 340,000 active;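 active = mean activation above about 17%, with every replicate also reaching it, limit read from the data, passing the limit was not always enough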
Target sequence (P13346 whole entry, looked up): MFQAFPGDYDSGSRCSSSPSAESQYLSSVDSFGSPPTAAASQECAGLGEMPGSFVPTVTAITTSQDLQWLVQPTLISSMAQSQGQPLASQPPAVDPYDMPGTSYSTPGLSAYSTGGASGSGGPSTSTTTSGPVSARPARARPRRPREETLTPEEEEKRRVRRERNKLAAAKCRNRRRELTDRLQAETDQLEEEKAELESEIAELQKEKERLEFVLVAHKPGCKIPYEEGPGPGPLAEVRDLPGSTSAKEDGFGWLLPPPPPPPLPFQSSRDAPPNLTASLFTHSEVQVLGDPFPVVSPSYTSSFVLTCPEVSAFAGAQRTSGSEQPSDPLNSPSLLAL
MEKK2mut PB1 HTS: signal of MEK5 binding to mutant human MEKK2 PB1 domain; bead flow cytometry, Alexa488-MEK5 binding to MEKK2 mutant; percent response, % at 10 µM; 0.35% of 290,000 active; AID 1530; in the data active = percent response above about 24%, passing the limit was not always enough
FID counter: displaces DNA intercalator in HCV helicase counter-screen. DNA fluorescent intercalator displacement, fluorescence. AID 1845. inhibition, % at 7.9 µM. 0.17% of 290,000 active; in the data active = inhibition above about 37%;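 note: 0% = vehicle and 100% = reference compound; higher means more ethidium bromide displaced from hairpin DNA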
MEKK2 WT-MEK5: raises or lowers MEK5 binding to wildtype human MEKK2 PB1 domain; Q9Y2U5; bead flow cytometry, Alexa488-MEK5 binding to MEKK2 WT; actives lie on both sides; binding response (% of control), % at 10 µM; 1.1% of 290,000 active; AID 1531; in the data active = binding response below about 67% or above about 130%
dFosB act-2: delta FosB (mouse) homodimer activation; shares compounds with dFosB act-1; purified delta FosB, TAMRA-CDK5 oligo fluorescence polarization; normalised: neutral wells 0, positive control 100; activation, % at 24.9 µM; 2,400 tested, under 10 active; AID 588690;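 active = highest replicate activation at or above 34% and every replicate reaching that threshold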;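 note: higher polarization means more probe DNA bound by delta FosB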
Starred values were filed as active, the others as inactive; . = no result given.

SMILES	MEKK3 PB1 HTS	dFosB act-1	MEKK2mut PB1 HTS	FID counter	MEKK2 WT-MEK5	dFosB act-2
Cc1nc2c(sc(=S)n2Cc2ccco2)c(=O)n1CC(=O)Nc1ccccc1	99	34*	4	-13	98	1
Cc1ccc2nc(NC(=O)c3ccc(Cl)s3)sc2c1	102	26*	3	-3	101	-1
CCN(C(=O)c1ccc(C)c(Br)c1)c1ccccc1	94	-4	-2	-21	88	.
Cc1ccc2nc(-c3ccc(SCC(=O)Nc4nnc(C)s4)nc3)[nH]c2c1	98	72*	11	-9	110	2
O=[N+]([O-])c1cc([N+](=O)[O-])c(N2CCCCCC2)cc1NCCO	98	7	2	13	101	.
COc1ccc(-c2cc3nc4ccccc4n3c(N)c2C#N)cc1	101	19*	4	-2	105	6
O=S(=O)(NCCCCNS(=O)(=O)c1c(F)cccc1F)c1ccc2c(c1)OCCO2	.	-2	.	.	.	.
CC(C)C(C)NC(=O)COc1ncnc2sccc12 (configuration not stated)	96	-6	-1	4	92	.
COC(=O)CSc1ncnc2scc(-c3ccccc3)c12	106	-6	-1	-16	103	.
O=C(NCc1ccc2c(c1)OCO2)c1nnc(Cc2ccc(Cl)cc2)o1	107	27*	-2	-7	102	3
COc1cc(/C=N/NC(=S)NC(C)C)ccc1OCC(=O)Nc1c(C)cc(C)cc1C	97	29*	-2	-4	100	0
Cc1ccc(CN2CCNC(=O)C2CC(=O)NCCCn2ncc3ccccc32)o1 (configuration not stated)	105	-6	4	-10	115	.
COc1ccc(C2=NN(C(=O)CN3CCOCC3)C(c3nc4ccccc4[nH]3)C2)cc1 (configuration not stated)	52	-7	-20	-10	67	.
O=C(Cc1cccs1)NCCn1ccc2ccccc21	103	5	5	-2	102	.
CCCCNC(=S)NNC(=O)c1ccoc1C	105	-2	4	-4	108	.
Cc1cc(C(=O)OCC(=O)N2CC(=O)Nc3ccccc32)no1	99	-4	1	4	101	.
O=c1c(Cc2c(F)cccc2Cl)c(O)ccn1C1CC1	102	5	3	0	104	.
NS(=O)(=O)c1ccc(NC(=S)NC(=O)/C=C/c2cccs2)cc1	105	26*	-1	-4	99	1
Cc1ccccc1NC(=O)Cn1c(=O)oc2ccccc21	103	0	3	-2	104	.
COc1cc2ccccc2cc1C(=O)N(CCN(C)C)c1nc2c(C)cccc2s1	103	29*	18	23	129	6
COc1ccc(-c2nnn(CC(=O)Nc3sc4c(c3C#N)CCCC4)n2)cc1	100	26*	-1	1	99	1
Cc1[nH]c2ccc(C(=O)OC(C)C(=O)NC3CCCCC3C)cc2c1C (configuration not stated)	.	-5	.	.	.	.
Cc1ccc(CNC(=O)C2CCN(C(=O)Nc3ccccc3)CC2)cc1	97	4	5	-20	98	.
O=C(COc1ccc(Cl)cc1Cl)NNC(=S)Nc1ccc(F)cc1	98	-5	1	-23	96	.
COc1cccc(C(=O)N=c2sc3cc(S(C)(=O)=O)ccc3n2C)c1	106	27*	5	-7	111	2
O=C(NCc1csc2ccc(Cl)cc12)Nc1cccc2ccccc12	98	44*	3	-3	102	2
O=C(CN1CCCC1c1cccs1)Nc1cc(S(=O)(=O)N2CCCCC2)ccc1Cl (configuration not stated)	.	-6	.	.	.	.
CN(C)CCCN(C(=O)c1ccc(C(=O)c2ccccc2)cc1)c1nc2ccc(F)cc2s1	107	30*	14	32	174*	0
COCCSc1ccccc1C(=O)N1CCN(c2ccccc2OC)CC1	109	-6	1	-17	103	.
Cc1ccc2nc3c(c(Nc4ccc(O)cc4)c2c1)CCC3	103	14	21	-1	113	.
